Measurements taken from PubChem BioAssay.
For part of these data: Results with a measured potency or affinity are listed apart. Calls of active or inactive are those of the source. Unless noted, the rule behind the calls is not given here.

Columns and labels:
[1] = target: Cell division control protein 42 homolog (Homo sapiens) (UniProt P60953); assay: activated mutant Cdc42 GTP-binding inhibitors, dose response, biochemical, multiplex bead flow cytometry, Bodipy-FL-GTP (AID 1333;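 active = fitted half-maximal concentration within the tested dose range, moderate curve steepness, a statistically real signal drop, and little compound fluorescence or tag-binding interference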)
[2] = target: Cell division control protein 42 homolog (Homo sapiens) (UniProt P60953); assay: wildtype Cdc42 GTP-binding inhibitors, dose response, biochemical, multiplex bead flow cytometry, Bodipy-FL-GTP (AID 1334;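 active = fitted half-maximal concentration within the tested range, moderate curve steepness, significant signal drop, and little compound fluorescence or bead-linkage interference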); details: bead-based flow cytometry, Bodipy-FL-GTP binding to GST-Cdc42; at 100 µM (top of the series) unless noted
[3] = target: GTPase HRas (Homo sapiens) (UniProt P01112); assay: inhibitors of GTP binding to wildtype Ras, dose response, biochemical, multiplex bead flow cytometry (AID 1335;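 active = fitted half-maximal concentration within 10 nM to 100 µM, steepness 0.5 to 2, significant signal drop, low assay interference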); details: bead-based flow cytometry, Bodipy-GTP binding to GST-Ras; at 100 µM (top of the series) unless noted
[4] = system: Ras-related protein Rab-7a (dog), GTP binding; assay: Rab7 GTP binding inhibitors, potency, dose response, biochemical, wildtype, multiplex bead flow cytometry (AID 1336)
[5] = target: Ras-related C3 botulinum toxin substrate 1 (Homo sapiens) (UniProt P63000); assay: wildtype Rac1 GTP binding inhibitors, dose response, biochemical, multiplex bead flow cytometry (AID 1340;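 active = dose curve with midpoint inside tested range, moderate steepness, plateau gap beyond fit error, low compound glow and bead-link interference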); details: GST-Rac1 beads, Bodipy-FL-GTP binding; at 100 µM (top of the series) unless noted
[6] = target: GTPase HRas (Homo sapiens) (UniProt P01112); assay: activated Ras mutant GTP binding inhibitors, dose response, biochemical, multiplex bead flow cytometry (AID 1341;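 active = dose-response curve with midpoint inside the tested range, moderate steepness, significant amplitude and little compound fluorescence or bead-attachment interference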;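 note: GST-tagged constitutively activated Ras mutant immobilized on beads and multiplexed with other GTPases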)

Chain of Cell division control protein 42 homolog (Homo sapiens) (P60953 whole entry, looked up): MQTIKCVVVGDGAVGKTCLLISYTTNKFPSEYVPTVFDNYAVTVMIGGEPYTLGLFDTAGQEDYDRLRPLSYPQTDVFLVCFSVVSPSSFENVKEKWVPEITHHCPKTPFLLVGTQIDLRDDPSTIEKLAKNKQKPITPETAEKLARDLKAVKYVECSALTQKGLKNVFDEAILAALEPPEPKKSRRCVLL
Chain of GTPase HRas (Homo sapiens) (P01112 whole entry, looked up): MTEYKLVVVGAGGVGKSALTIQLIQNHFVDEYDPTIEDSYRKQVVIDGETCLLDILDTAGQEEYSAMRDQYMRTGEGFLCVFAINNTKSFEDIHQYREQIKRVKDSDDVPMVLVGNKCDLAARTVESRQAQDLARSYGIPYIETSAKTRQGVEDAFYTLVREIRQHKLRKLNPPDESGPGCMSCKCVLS

Row | Compound | outcome [1] | fluorescence, percent of control (lower = inhibition) [2] [%] | GTP binding, percent of control [3] [%] | outcome [4] | GTP binding signal, raw median fluorescence (lower = inhibition) (MCF (arbitrary fluorescence units)) [5] | outcome [6]
1 | O=C(O)c1ccc(NS(=O)(=O)c2ccc3c(c2)C(=O)c2ccccc2C3=O)cc1 | inactive | 28.6 | 69 | inactive | 118 | inactive
2 | CC1=CC(=O)C=C(C)C1=NOS(=O)(=O)c1ccccc1 | inactive | 29.6 | 81.2 | inactive | 223 | inactive
3 | CN(/N=C/c1ccco1)C1=NS(=O)(=O)c2ccccc21 | inactive | 32 | 74.9 | inactive | 206 | inactive
4 | CCOc1cccc(/C(O)=C2/C(=O)C(=O)N(CCOC)C2c2ccncc2)c1 (stereo not given) | inactive | 46.9 | 57.7 | inactive | 0 | inactive
5 | CC(C)C(=O)N1CCN(c2ccccc2NC(=O)c2cccc(Cl)c2)CC1 | inactive | 34.8 | 82.2 | inactive | 269 | inactive
6 | CCN(CC)c1ccc(-c2nn3c(-c4cccnc4)nnc3s2)cc1 | inactive | 72.7 | 46.9 | inactive | 126 | inactive
7 | CCN(CC)c1ccc(/C=c2/sc3nnc(-c4ccccc4C)n3c2=O)cc1 | inactive | 120 | 123 | inactive | 236 | inactive
8 | Cc1nc2ccc(NC(=O)COc3ccccc3)cc2s1 | inactive | 37.6 | 89.8 | inactive | 271 | inactive
9 | C=CCN(CC=C)S(=O)(=O)c1ccc(C(=O)Nc2nc3c(s2)CCc2ccccc2-3)cc1 | inactive | 51.4 | 57.3 | inactive | 0 | inactive
10 | CCOC(=O)Cn1nnnc1C(CC)N(Cc1cccs1)Cc1cc2ccc(OC)cc2[nH]c1=O (stereo not given) | inactive | 97.8 | 173 | inactive | 194 | inactive
11 | COc1ccccc1OCCn1cc(C(=O)O)c2cc(Cl)ccc21 | inactive | 55.3 | 204 | inactive | 57.7 | inactive
12 | COc1ccc(-n2c(C)cc(/C=C3\SC(=S)N(Cc4ccco4)C3=O)c2C)cc1 | inactive | 75.8 | 89.9 | inactive | 230 | inactive
13 | COc1ccc(-n2cc(-c3ccccc3)c3c(=O)[nH]cnc32)cc1 | inactive | 39.1 | 84.4 | inactive | 327 | inactive
14 | OC(CNCCC1C=Nc2ccccc21)Cn1c2ccc(Cl)cc2c2cc(Cl)ccc21 (stereo not given) | inactive | 60.4 | 67.9 | inactive | 386 | inactive
15 | O=[N+]([O-])c1cc(-c2ncccn2)c([N+](=O)[O-])s1 | inactive | 16.9 | 70.3 | inactive | 292 | inactive
16 | O=C(O)C1(NCc2ccccc2Cl)CCCCC1 | inactive | 66 | 91.3 | inactive | 34.5 | inactive
17 | CS(=O)(=O)N1CCN(C(=O)C2c3ccccc3Oc3ccccc32)CC1 | inactive | 36.7 | 78.7 | inactive | 268 | inactive
18 | COc1cccc(Nc2ccccc2C(=O)O)c1 | inactive | 92.6 | 107 | inactive | 78.2 | inactive
19 | CC1CCCN(c2ccc3nc4ccccc4c(=O)n3n2)C1 (stereo not given) | inactive | 33.3 | 74.6 | inactive | 179 | inactive
20 | COC(=O)c1cc(NC(=O)c2cccc(Cl)c2)c(=O)oc1/C=C/Nc1cc(C)cc(C)c1 | inactive | 193 | 237 | inactive | 563 | inactive

Row | Compound | outcome [1] | fluorescence, percent of control (lower = inhibition) [2] [%] | GTP binding, percent of control [3] [%] | outcome [4] | GTP binding signal, raw median fluorescence (lower = inhibition) (MCF (arbitrary fluorescence units)) [5] | outcome [6]
21 | CCC(Oc1ccc2ccccc2c1)C(=O)O (stereo not given) | inactive | 123 | 156 | inactive | 190 | inactive
22 | COc1ccc(C(=O)N/N=c2\oc3ccccc3cc2C(N)=O)cc1 | inactive | 36.1 | 82.6 | inactive | 207 | inactive
23 | CCCCCn1nc(C(=O)OCC(=O)c2c(N)n(C)c(=O)n(C)c2=O)c2ccccc2c1=O | inactive | 34 | 79.6 | inactive | 232 | inactive
24 | Cc1ccc(-c2csc3nc4c5ccccc5c(NCCCN5CCOCC5)nn4c(=O)c23)cc1 | inactive | 32 | 68.7 | inactive | 176 | inactive
25 | OCCC1CN(Cc2ccccc2O)CCN1CCc1ccccc1 (stereo not given) | inactive | 34.2 | 82.7 | inactive | 255 | inactive
26 | S=C(NCCc1ccccc1)NC1CC1 | inactive | 36.3 | 79.2 | inactive | 253 | inactive
27 | Cc1nn(CCc2nn[nH]n2)c2nc(-c3ccc(C4CCCCC4)cc3)cc(C(F)(F)F)c12 | inactive | 22.1 | 79.4 | inactive | 249 | inactive
28 | O=C(O)c1cc2ccccc2nc1OCc1ccccc1 | inactive | 49.1 | 200 | inactive | 46.4 | inactive
29 | O=C(NCc1cccs1)c1cccn2c(=O)c3sccc3nc12 | inactive | 32.6 | 69.2 | inactive | 138 | inactive
30 | O=C(O)c1nnn(Cc2ccc(Br)cc2)c1C(=O)O | inactive | 58.8 | 80.4 | inactive | 30.6 | inactive
31 | COc1ccc(CNC(=O)C2CC(=O)N(c3ccc(OCC(=O)N4C(C)CCCC4C)cc3)C2)cc1 (stereo not given) | inactive | 106 | 177 | inactive | 183 | inactive
32 | CCOC(=O)c1ccc(Nc2nc(C(=O)OCC)nc3ccccc23)cc1 | inactive | 66.3 | 128 | inactive | 159 | inactive
33 | Cc1ccc(Nc2cc(C(=O)O)c3ccccc3n2)c(C)c1 | inactive | 60.5 | 83.7 | inactive | 33.1 | inactive
34 | Cc1ccc(Nc2nc(N)c(C#N)c(CC#N)c2C#N)cc1 | inactive | 36.6 | 85.9 | inactive | 224 | inactive
35 | COc1cc(NC(=O)c2cccs2)c(OC)cc1NC(=O)CCC(=O)Nc1ccc2ncccc2c1 | inactive | 30.9 | 69.1 | inactive | 196 | inactive
36 | O=C(O)/C=C\C(=O)Nc1cccc(C(=O)Nc2cccc(O)c2)c1 | inactive | 38.6 | 84.2 | inactive | 162 | inactive
37 | C/C(=N\NC(=O)c1c[nH]c2ccccc12)c1ccc(C)o1 | inactive | 29.9 | 68.2 | inactive | 150 | inactive
38 | O=C(O)c1ccc(CNCc2ccc(F)cc2)cc1 | inactive | 43.1 | 87.8 | inactive | 260 | inactive
39 | O=C(O)c1ccc(CSCc2ccccc2)o1 | inactive | 62.4 | 91.5 | inactive | 41.9 | inactive
40 | O=C(Cn1nc2ccccc2n1)N/N=C/c1cc([N+](=O)[O-])ccc1O | inactive | 23.8 | 54.9 | inactive | 109 | inactive

Row | Compound | outcome [1] | fluorescence, percent of control (lower = inhibition) [2] [%] | GTP binding, percent of control [3] [%] | outcome [4] | GTP binding signal, raw median fluorescence (lower = inhibition) (MCF (arbitrary fluorescence units)) [5] | outcome [6]
41 | N=C1/C(=C\c2ccc(SCc3ccco3)o2)C(=O)N=C2SC=NN12 | inactive | 64.2 | 108 | inactive | 112 | inactive
42 | Cc1ccc(CSc2nnc(-c3ccccc3N)c(=O)[nH]2)cc1 | inactive | 34.1 | 80.1 | inactive | 259 | inactive
43 | CCOc1ccc(-n2c(C)nc3cc(C(=O)NCc4ccc5c(c4)OCO5)ccc32)cc1 | inactive | 41.7 | 62.5 | inactive | 163 | inactive
44 | CCOc1cc(/C=C(/C#N)c2nc3ccccc3[nH]2)ccc1OCc1ccc(C(=O)O)o1 | inactive | 56.8 | 84.9 | inactive | 103 | inactive
45 | COc1cc(NS(=O)(=O)c2ccc(NC(=O)/C=C/c3cccc([N+](=O)[O-])c3)cc2)ncn1 | inactive | 29.8 | 77.7 | inactive | 191 | inactive
46 | CCCOC(=O)c1c(NC(=O)CCC(=O)O)sc2c1CCCCC2 | inactive | 32.9 | 79 | inactive | 282 | inactive
47 | COc1ccc(S(=O)(=O)Cc2ccc(C(=O)N3CCN(c4cccc(C)c4C)CC3)o2)cc1 | inactive | 41.5 | 62.1 | inactive | 171 | inactive
48 | Cc1ccccc1C(=O)Nc1cccc(C(=O)N/N=C/c2cc(Cl)cc([N+](=O)[O-])c2O)c1 | inactive | 25.1 | 74.6 | inactive | 191 | inactive
49 | Nc1nonc1C(=O)NCCN=Cc1cc(Cc2ccccc2)cc(Br)c1O | inactive | 55.5 | 59 | inactive | 192 | inactive
50 | CC(=O)Nc1ccc(N=Cc2c(O)c(C(=O)Nc3ccccc3)cc3ccccc23)cc1 | inactive | 85.4 | 123 | inactive | 341 | inactive
51 | O=C1CS/C(=N/N=C2C3CC4CC(C3)CC2C4)N1 | inactive | 48.5 | 68.2 | inactive | 214 | inactive
52 | COc1ccc(C2=Nn3c(nnc3-c3ccco3)SC2)cc1OC | inactive | 69.9 | 137 | inactive | 146 | inactive
53 | CC(=O)c1cc2c(cc1NC(=O)c1cccc(S(=O)(=O)N3CCN(C)CC3)c1)OCO2 | inactive | 40.9 | 86.3 | inactive | 196 | inactive
54 | O=c1c2ccccc2nc2ccc(NCc3ccco3)nn12 | inactive | 31.4 | 71.8 | inactive | 196 | inactive
55 | Cc1cccc(OCCSc2nc3ccccc3n2CC(=O)O)c1C | inactive | 58.6 | 87.7 | inactive | 30.5 | inactive
56 | Cc1ccccc1OCCn1cc(C(=O)O)c2ccccc21 | inactive | 96.9 | 131 | inactive | 83.8 | inactive
57 | O=C(OC(C(=O)NCc1cccs1)c1ccccn1)c1cccs1 (stereo not given) | inactive | 83.4 | 162 | inactive | 175 | inactive
58 | Nc1nc(N)c2sc3nc4c(cc3c2n1)CCC4 | inactive | 89.1 | 126 | inactive | 136 | inactive
59 | FC(F)(F)c1cccc(NC(=S)NNC(=S)NCc2ccccc2)c1 | inactive | 30.7 | 81.8 | inactive | 222 | inactive
60 | CSc1ccc(/C=N/NC(=O)c2cc(O)cc(O)c2)cc1 | inactive | 33.1 | 58.6 | inactive | 160 | inactive
